Experimental data from the supplement of paper PMC6555819.

Assays:
Assay in all cases: PBM binding z-score (relative to random genomic background probes); higher = stronger binding; sequences stand for … in GC…GCGATTGACAGCGTAGAATGAAGG
[1] = system: FXR:RXRa (NR concentration 270 nM, RXRa partner concentration 90 nM)
Method in brief: (§1)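 On custom Agilent 4×180K arrays, double-stranded probes with 34-nt variable regions carried direct-repeat seeds, single-nucleotide variants, half-site ablations or random human genomic background. Ligand-free nuclear receptor dimers were applied for 1 h, and binding was read with antibodies against each partner (one per run). Binding z-scores come from regression-normalized fluorescence, with the random background probes as reference.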

[2] = system: LXRa:RXRa (NR concentration 270 nM, RXRa partner concentration 90 nM)
Method in brief: as §1

[3] = system: LXRa homodimer (NR concentration 270 nM)
Method in brief: as §1

[4] = system: LXRb:RXRa (NR concentration 270 nM, RXRa partner concentration 90 nM)
Method in brief: as §1

[5] = system: LXRb homodimer (NR concentration 270 nM)
Method in brief: as §1

[6] = system: PPARa:RXRa (NR concentration 270 nM, RXRa partner concentration 90 nM)
Method in brief: as §1

[7] = system: PPARg:RXRa (NR concentration 180 nM, RXRa partner concentration 90 nM)
Method in brief: as §1

[8] = system: PPARg:RXRa 270nM:90nM, anti-RXR (NR concentration 270 nM, RXRa partner concentration 90 nM)
Method in brief: as §1

[9] = system: PPARg:RXRa 30nM:10nM, anti-RXR (NR concentration 30 nM, RXRa partner concentration 10 nM)
Method in brief: as §1

[10] = system: PPARg:RXRa 90nM:30nM, anti-RXR (NR concentration 90 nM, RXRa partner concentration 30 nM)
Method in brief: as §1

[11] = system: PPARg:RXRa DBDmut IVT, anti-RXR (DBD mutation: RXRa K156A/R161A, NR concentration 270 nM, RXRa partner concentration 90 nM)
Method in brief: as §1

[12] = system: PPARg:RXRa IVT, anti-PPARg (NR concentration 270 nM, RXRa partner concentration 90 nM)
Method in brief: as §1

[13] = system: PPARg DBDmut:RXRa IVT, anti-PPARg (DBD mutation: PPARg1 K132A/R137A, NR concentration 270 nM, RXRa partner concentration 90 nM)
Method in brief: as §1

[14] = system: PPARg DBDmut IVT, anti-PPARg (DBD mutation: PPARg1 K132A/R137A, NR concentration 270 nM)
Method in brief: as §1

[15] = system: PPARg homodimer (NR concentration 180 nM)
Method in brief: as §1

[16] = system: PXR:RXRa (NR concentration 270 nM, RXRa partner concentration 90 nM)
Method in brief: as §1

[17] = system: PXR homodimer (NR concentration 270 nM)
Method in brief: as §1

[18] = system: RARa:RXR (NR concentration 270 nM, RXRa partner concentration 90 nM)
Method in brief: as §1

[19] = system: RARa homodimer (NR concentration 270 nM)
Method in brief: as §1

[20] = system: RARb:RXRa (NR concentration 270 nM, RXRa partner concentration 90 nM)
Method in brief: as §1

| Sequence | PBM binding z-score [1] | PBM binding z-score [2] | PBM binding z-score [3] | PBM binding z-score [4] | PBM binding z-score [5] | PBM binding z-score [6] | PBM binding z-score [7] | PBM binding z-score [8] | PBM binding z-score [9] | PBM binding z-score [10] | PBM binding z-score [11] | PBM binding z-score [12] | PBM binding z-score [13] | PBM binding z-score [14] | PBM binding z-score [15] | PBM binding z-score [16] | PBM binding z-score [17] | PBM binding z-score [18] | PBM binding z-score [19] | PBM binding z-score [20] |
| --- | --- | --- | --- | --- | --- | --- | --- | --- | --- | --- | --- | --- | --- | --- | --- | --- | --- | --- | --- | --- |
| TATACAGGGTCAAAGGCCAGACTACGAATGTCGA | 7.5 | 6.15 | 2.32 | 4.84 | 2.22 | 6.39 | 8.41 | 7.38 | 5.4 | 7.02 | 2.56 | 5.03 | 3.07 | 1.98 | 2.4 | 4.42 | 0.626 | 6.23 | 1.41 | 4.56 |
| GTACCAAGGTGAATAGGTCGTAGATGAGTAGGCG | 0.946 | 0.897 | -0.305 | 0.416 | -0.297 | 2.39 | 1.82 | 2.02 | 0.602 | 1.25 | 1.69 | 2.84 | -0.433 | -0.143 | 0.982 | 0.659 | -0.144 | 1.8 | 0.467 | 2.17 |
| CAGCCTTGGTCAGGGCCAGTATAGGAGGAACGTT | -0.896 | -0.936 | -0.824 | -0.976 | -1.46 | -0.531 | -0.0449 | -0.51 | -0.686 | -0.517 | -0.703 | -0.873 | -1.09 | -1.73 | -1.21 | -0.903 | -0.901 | -0.84 | -0.916 | 0.481 |
| CCTCGGAGGACAACAGGAGGTCAGAGCGGCCAGA | 1.36 | 2.25 | 2.24 | 1.42 | -0.43 | 2.09 | 0.411 | 0.182 | -0.715 | -0.31 | 0.0202 | 0.396 | -0.758 | -1.19 | 1.8 | 2.31 | 0.892 | 2.47 | 0.103 | 3 |
| ACAACGAGGGCAATGAGTTGATAGCACGGGTGGC | 0.234 | 0.0424 | -0.326 | -0.109 | -0.343 | 0.835 | 1.33 | 0.403 | -0.00945 | 0.211 | 2.73 | 2.02 | 0.439 | 0.354 | 0.382 | 1.76 | 4.64 | 0.401 | -0.285 | 2.15 |
| ATCGAAAGGTCGTAAGGTGAGTATACAGAAAGGC | 4.53 | 3.79 | 0.462 | 2.98 | 0.6 | 4.62 | 3.45 | 3.46 | 1.6 | 2.5 | 0.287 | 2.13 | 1.43 | 1.06 | 2.31 | 2.96 | 0.735 | 4.21 | 0.848 | 3.72 |
| GCTATTAGTTAAAAGGGCAACCGAATGATTCTCG | 0.183 | 0.439 | 0.409 | 0.624 | -0.5 | 2.02 | 1.84 | 3.45 | 1.77 | 3.13 | 0.433 | 0.998 | 0.676 | -0.168 | 1.15 | 0.537 | 0.39 | 0.874 | 1.2 | 1.97 |
| GGAACGCGGGCAAGTTGATAGCAGAGTTTGATGG | -0.639 | -0.548 | -0.597 | -1.24 | -0.732 | -0.903 | 0.256 | -0.889 | -0.573 | -0.957 | -0.223 | -0.448 | -0.461 | -1.56 | -0.831 | -0.588 | -0.209 | -0.839 | -1.25 | 0.294 |
| GCTGCTAGGTAAACTGATGGTCAGCTAAAGCTCG | -0.373 | -0.492 | -0.956 | -0.723 | -0.701 | -0.566 | -0.301 | -0.644 | -0.739 | -0.98 | 0.994 | 0.0303 | -1.25 | -0.794 | -1.08 | -0.636 | -0.67 | -0.68 | -1.2 | -0.155 |
| GATATTAGTTGAAAGGGCAACCGAATGATTCTCG | 0.693 | 1.12 | 0.566 | 1.26 | 0.285 | 2.63 | 2.9 | 4.65 | 2.47 | 4.54 | 0.557 | 1.16 | 0.952 | 0.799 | 2.21 | 0.994 | 0.916 | 1.81 | 2.21 | 2.27 |
| AGACAAAGTTCATCTAGGTAACGTAAGATATGCT | 6.83 | 6.21 | 5.23 | 3.92 | 1.56 | 4.91 | 4.69 | 4.99 | 1.93 | 3.69 | 1.22 | 3.2 | 1.33 | 1.93 | 3.1 | 5.34 | 6.29 | 4.17 | 1.38 | 4.98 |
| CCGCGGAGGACAACAGGAGGTCAGAGCTGCCAGA | 1.23 | 2.08 | 1.98 | 1.49 | -0.659 | 2.17 | 0.34 | 0.0732 | -0.523 | -0.778 | 0.131 | 0.105 | -1.44 | -1.52 | 2.29 | 2.44 | 0.34 | 2.5 | 0.536 | 3.04 |
| ACTTGTTGGTCAGCTGAGGTCACACACAATTCGG | 3.37 | 3.31 | 2.13 | 3.51 | 0.632 | 3.79 | 1.8 | 2.46 | 0.673 | 1.95 | 1.72 | 2.7 | 1.08 | 0.437 | 2.22 | 5.63 | 1.27 | 4.54 | 0.13 | 3.71 |
| ACTATTAGTTGACGTAGGGCAACCGATACGACGC | -0.0128 | -0.0574 | 0.207 | -0.148 | 0.503 | -0.147 | 1 | 0.00726 | 0.129 | 0.289 | 0.188 | 0.602 | 1.2 | 0.785 | 0.291 | -0.373 | 0.109 | -0.162 | 0.628 | 0.773 |
